# High-throughput results (PubChem)
# Most compounds without a hit are left out; they make up all but 4.6% or so of the library.
# AHR act = AHR activators, primary screen, cell-based, luminescence, luciferase reporter, human | AHR-responsive luciferase reporter cells | activation, % at 5 µM | 320,000 compounds, 2.5% hits | AID 2796, 2010; in the data active = activation above about 47%;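 also: 0% = vehicle wells and 100% = reference agonist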
# Target sequence (P35869 whole entry, looked up): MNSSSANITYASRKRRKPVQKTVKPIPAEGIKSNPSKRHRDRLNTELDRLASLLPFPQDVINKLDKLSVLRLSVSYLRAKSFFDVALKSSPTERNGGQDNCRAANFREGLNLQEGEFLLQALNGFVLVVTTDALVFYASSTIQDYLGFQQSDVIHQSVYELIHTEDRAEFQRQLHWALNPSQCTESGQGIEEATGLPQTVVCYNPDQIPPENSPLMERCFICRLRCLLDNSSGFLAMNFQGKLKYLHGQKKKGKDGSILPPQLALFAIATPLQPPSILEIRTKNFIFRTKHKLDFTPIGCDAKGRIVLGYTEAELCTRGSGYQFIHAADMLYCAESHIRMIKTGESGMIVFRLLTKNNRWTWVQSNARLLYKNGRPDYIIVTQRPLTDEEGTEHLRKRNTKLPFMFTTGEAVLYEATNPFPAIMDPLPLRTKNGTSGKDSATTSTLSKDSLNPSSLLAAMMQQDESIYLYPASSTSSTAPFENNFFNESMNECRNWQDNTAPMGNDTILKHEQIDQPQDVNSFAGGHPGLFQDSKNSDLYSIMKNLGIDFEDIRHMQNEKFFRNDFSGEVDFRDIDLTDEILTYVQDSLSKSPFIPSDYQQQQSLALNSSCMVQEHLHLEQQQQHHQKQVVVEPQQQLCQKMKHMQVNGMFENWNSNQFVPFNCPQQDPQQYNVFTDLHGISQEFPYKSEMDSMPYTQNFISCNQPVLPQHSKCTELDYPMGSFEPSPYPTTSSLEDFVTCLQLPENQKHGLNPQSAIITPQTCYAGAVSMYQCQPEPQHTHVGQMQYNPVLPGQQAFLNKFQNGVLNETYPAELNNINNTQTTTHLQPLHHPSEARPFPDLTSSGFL
# HSF1 inh = HSF1 inhibitors in luciferase reporter cells, primary screen, cell-based, NIH3T3, luminescence | AID 2098, 2009 | activity change, negative = inhibition, % at 7.5 µM (by protocol) | NIH3T3-HGL HSE-luciferase, MG132-induced, luminescence 8 h; hits give low values | 300,000 compounds, 0.77% hits;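 active = more than half of replicate wells show activity change below -50%, luminescence cut by over half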;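 also: luciferase reports HSF-1 transcriptional activity via heat shock element; 0% = median of DMSO wells and -100% = zero luminescence signal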
# GAA850 FXN act = FXN promoter activators, primary screen, cell-based, luciferase luminescence, HEK293 lucGAA850. HEK293 lucGAA850 FXN promoter luciferase reporter, 24 h; percent of 10 µM SAHA response. activation, % at 6 µM. 360,000 compounds, 0.56% hits. AID 540364, 2011;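 active = activation above the average of all compounds screened plus 3 SD, cutoff fixed separately per campaign, cut at about 7.5% in these data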;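 also: 0% = DMSO wells and 100% = 10 µM SAHA wells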
# HSF-1 act = HSF-1 activators, primary screen, NIH3T3-HGL cells, MG132 stress, luminescence, single point; NIH3T3-HGL HSF-1 luciferase reporter, 8 h; 100% = twice DMSO control signal; activation, % at 9 µM; 300,000 compounds, 1.7% hits;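 active = mean replicate activation of at least 50% with a set share of replicates each reaching 50%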;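 also: 0% = median of the neutral control wells and 100% = twice that signal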
# * hit, by the source's call; u = inconclusive; x = no result given.
SMILES,AHR act,HSF1 inh,GAA850 FXN act,HSF-1 act
COc1ccccc1C(=O)C1CCCN(C(=O)C2=CC(=O)CC(C)(C)O2)C1 (configuration not stated),1,2,1,5
CN1C(=O)c2ccc(C(=O)Nc3ccccc3O)cc2C1=O,56*,28,-1,34
Oc1ccc(C=Nc2ccccc2-c2nc3ccccc3[nH]2)cc1,74*,18,1,34
CCOC(=O)c1ccc(Nc2ncnc3nc[nH]c23)cc1,3,-75*,-1,-78
COc1ccccc1NC(=O)C(C)OC(=O)/C=C/c1ccc2ccccc2n1 (configuration not stated),15,20,3,63*
COc1ccccc1N1CCN(C(=O)/C=C/c2ccco2)CC1,4,-1,3,27
Cc1cccc(NCc2ccc(O)c3ncccc23)c1C,3,-63*,0,-62
c1ccc2c(Nc3ccc(N4CCOCC4)cc3)nc(N3CCOCC3)nc2c1,72*,3,1,-12
COc1ccc(-c2sc3cc(OC)c(OC)cc3c2C#CCO)cc1,19,x,0,x
COc1cc(CNc2ccc3[nH]c(=O)[nH]c3c2)ccc1OCc1cccc(C)c1,5,12,6,26
Cc1cc(C(=O)OCC(=O)N(C)c2ccccc2)ccc1[N+](=O)[O-],-3,2,0,13
CCC(CC)C(=O)Nc1nnc(SCC(=O)N2CCN(c3ccccc3OC)CC2)s1,2,-5,-4,10
Cc1cccc(NC(=O)c2cc([N+](=O)[O-])ccc2Cl)c1O,48*,19,0,29
Cc1ccnc(N/C=C/C(=O)c2ccc(Br)cc2)c1,x,26,6,u
COc1cccc(O)c1CN1CCC(C(=O)Nc2ccc(Oc3cccnc3)cc2)CC1,11,-6,-4,-8
CCCN(CCC)C(=S)NC1CC2C=CC1C2 (configuration not stated),2,30,0,52*
O=C(NN=Cc1ccccc1Cl)c1ccccc1,x,x,2,x
CSC1=C(C#N)C2(CCCCC2)C(C(=O)Nc2ccccc2)=C(C)N1,x,x,-2,x
COc1cccc(CN(C)Cc2c(O)ccc3ccccc23)c1,24,80,3,97*
Cc1ccc(C(=O)N[C@H](C(=O)OCC(=O)NC2CCS(=O)(=O)C2)C(C)C)cc1 (some centres not stated),-3,4,2,0
Nc1nc(-c2ccc(Cl)cc2)nc(-c2ccc(Cl)cc2)n1,70*,-8,-1,-10
Cc1ccc(-c2nc(N)n(C(=O)c3cccnc3)n2)cc1,16,20,-1,31
CCOc1ccc2oc(C(=O)Nc3ccc(N4CCOCC4)cc3)c(C)c2c1,-7,1,-2,16
COc1ccccc1CCNS(=O)(=O)c1cn(C)c(=O)n(C)c1=O,2,4,0,7
C=CCNC(=O)Cc1c(OC)ccc2cc(Br)ccc12,6,2,0,5
SMILES,AHR act,HSF1 inh,GAA850 FXN act,HSF-1 act
COc1ccc2c(c1)c(C(=O)N/N=C/c1ccccc1Cl)c(C)n2C,57*,16,0,56*
Cn1c(SCc2ccccc2F)nc2cccnc21,-2,38,4,63*
Cc1cc(-n2c(SCC(=O)NCCC3=CCCCC3)nc3n[nH]c(C)c3c2=N)ccc1Cl,53*,13,-4,34
Cc1ccccc1C(=O)Nc1ccnn1C1CCN(C(=O)c2ccoc2)CC1,0,-2,0,-13
Cc1ccnc(NC(=O)CCC2COc3ccccc3O2)c1 (configuration not stated),6,-4,4,-2
COc1ccc(C(=O)NC2CCN(C(=O)NC3CCCCC3)CC2)cc1,2,1,2,-4
CC(=O)Nc1ccc(C(=O)Nc2cc(C(F)(F)F)ccc2-n2cnc3ccccc32)cc1,0,8,-1,-9
Cc1cc(C)c2c(N)c(C(=O)c3ccc(Cl)cc3Cl)sc2n1,34,-27,-1,-31
COc1ccc(NC(=O)c2cccnc2)cc1OCC(C)C,51*,-45,2,-57
c1ccc(-c2nn[nH]n2)cc1,-3,-7,1,-5
C=CCOc1ccc(/C=N/Nc2ccccn2)cc1OC,55*,29,7,66*
O=C(Nc1nc2ccc(Cl)cc2s1)C1CCCO1 (configuration not stated),-3,-15,2,-13
Cc1ccc(-c2nc(N)c3c(-c4ccc(C)cc4)nn(C(C)(C)C)c3n2)cc1,0,1,3,20
COC(=O)C(CC(C)C)NC(=O)/C=C/c1ccccc1Cl (configuration not stated),-2,21,3,37
Cc1c(-c2ccccc2)n(O)c(-c2ccc(N(C)C)cc2)[n+]1[O-],x,x,0,x
CCCCN(C(=O)C1CC1)C1CCS(=O)(=O)C1 (configuration not stated),-2,-10,1,-3
C(=C\c1ccccc1)/CSc1ccccn1,-4,104,2,130*
COc1cccc(-c2nnc3n2N=C(c2cc(OC)ccc2OC)CS3)c1,59*,-7,0,4
C/C(=N\O)c1noc(C)c1C(=O)Nc1nccs1,50*,-1,1,-2
Cc1ccc(C(=O)c2nc(C(=O)NCCO)nc3ccccc23)cc1,48*,x,0,x
O=C(O)Cc1ccc2oc(-c3ccccn3)nc2c1,-3,4,1,0
Cc1cc(/C=N/NC(=O)c2ccsc2)c(C)n1-c1cnccn1,77*,16,5,21
CCOC(=O)COc1ccc(/C=C2/SC(=Nc3ccccc3)N(Cc3cccnc3)C2=O)cc1OC,-1,28,1,64*
COc1cc(C(=O)Nc2ccccn2)cc(OC)c1OC,22,7,-1,41
CCc1nnc(NC(=O)C2CCN(c3ncnc4sc(C)c(C)c34)CC2)s1,3,x,2,x
SMILES,AHR act,HSF1 inh,GAA850 FXN act,HSF-1 act
Cc1noc(C(=O)Nc2sc3c(c2C#N)CCC3)c1Cl,47*,-4,1,-2
COc1ccc(C2Nc3ccccc3C(=O)N2c2ccc(C)cc2)cc1COc1ccccn1 (configuration not stated),15,22,2,58*
CC1CCc2c(sc3ncnc(NCCCOC(C)C)c23)C1 (configuration not stated),61*,9,2,14
COc1ccccc1OCC(=O)Nc1ncc(C)s1,2,x,4,x
c1ccc(-c2nc(SCc3nc4ccccc4[nH]3)c3oc4ccccc4c3n2)cc1,68*,x,4,x
CCCC(C(=O)NC(C)(C)C)N(C(=O)c1snc(C(N)=O)c1N)c1ccc2c(c1)OCCO2 (configuration not stated),-1,-74*,-9,-76
O=C(NCc1ccc(C(=O)O)cc1)OCc1ccccc1,1,-54*,2,-64
